Our source for the growth values is PubChem BioAssay (NCI).

This is part of a sample that, as a whole, favours compounds with a hit. Of some 83,000 tested, about 20% had one in any assay.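 Treatment: one concentration, 48 hours, 96-well format. Scoring: percent growth, with anything below 10 considered active.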 A number with no mark means an inactive call. Active and inactive are the calls of the source.

Test in all cases: NCI-60 one-dose screen, 48 h (100 = growth as untreated, 0 = no growth, -100 = all killed)
Holding throughout (settings): 10 µM unless noted

Test [1] concerns DU-145 prostate.
In test [2] the test system is K-562 leukemia.
Test [3] has as its system MALME-3M melanoma.
The subject of test [4] is MDA-MB-231 breast.
Test [5] relates to SF-268 CNS.
Test [6] relates to SF-295 CNS.
Test [7] concerns SF-539 CNS.
Test [8] deals with UACC-257 melanoma.
The test system of test [9] is M14 melanoma.
In test [10] the test system is HCT-15 colon.
Test [11] has as its system HT29 colon.
For test [12], the system named is SNB-75 CNS.
Test [13] relates to SNB-19 CNS.
In test [14] the test system is PC-3 prostate.
For test [15], the system named is SK-MEL-5 melanoma.
Test [16] has as its system UACC-62 melanoma.
Test [17] concerns LOX IMVI melanoma.
For test [18], the system named is SK-MEL-28 melanoma.
The subject of test [19] is RXF 393 renal.
For test [20], the system named is U251 CNS.

In the case of `CCc1ccccc1NC(=O)c1sc2nc3c(cc2c1N)C(=O)CCC3`, the growth in test [1] was 2.55% (active); in test [2], 11%; in test [3], 60.8%; in [4], 36.6%; in [5] it was 40.4%; in [6] it was -3.21% (active). Further, the growth in test [7] was -1.47% (active); in [8] it was 65%; in test [9] it was 15.1%; in test [10], 31.2%; in [11], 8.59% (active); in test [12], -15.4% (active). Further, the growth is 68.9% in test [13]; 18% in [14]; 30.7% in [15]; 34.3% in test [16]; 42.6% in test [17]; 43.7% in test [18].
Turning to `CCOC(=O)c1nc(Nc2cc(C)[nH]n2)c2ccccc2n1`, the growth in test [1] was 109%; in test [2], 99.9%; in test [3] it was 116%; in [4], 108%; in test [5], 101%; in [6] it was 107%. For the same compound, the growth in test [7] is 95.5%; in test [8], 106%; in test [9], 80.9%; in [10], 73.4%; in test [11], 103%; in test [12], 16.9%. Besides, the growth in test [13] was 115%; in [14], 93.3%; in [15], 105%; in test [16], 91.1%; in test [17], 97.2%; in test [18], 93.2%.
As to `c1c2c(cc3c1OCO3)Cc1cc3c(cc1Cc1cc4c(cc1C2)OCO4)OCO3`, the growth in test [1] is 121%; in [2] it was 117%; in [3] it was 116%; in [4] it was 116%; in test [5] it was 111%; in [6], 95.8%. Moreover, the growth in [7] is 97.9%; in test [8], 84.6%; in [9], 104%; in [10], 103%; in [11], 108%; in test [12] it was 73%. For the same compound, the growth in test [13] was 106%; in test [14], 99.8%; in [15] it was 108%; in test [16], 108%; in test [17] it was 95.8%; in test [18], 103%.
For the compound `COc1cc(-c2cc(-c3nc4ccc(Cl)cc4[nH]3)[nH]n2)cc(OC)c1OC`, the growth was 57.8% in test [1]; 43.2% in [2]; 50.4% in test [3]; 81.1% in [4]; 46.6% in [19]; 81.7% in [5]. Moreover, the growth was 62.9% in test [8]; 38.1% in test [9]; 51.9% in test [10]; 71.7% in [11]; 68.4% in [12]; 85% in [13]. For the same compound, the growth in [20] is 69.7%; in test [14], 26.1%; in test [15] it was -5.65% (active); in test [16], 37.1%; in test [17] it was 34%; in test [18] it was 60.1%.
As for `O=C1Nc2ccccc2C12CC(c1ccccc1)=NN2` (stereo not drawn), the growth was 88.1% in [1]; 18.5% in test [2]; 40.1% in [3]; 55.4% in [4]; 90.6% in test [19]; 67.1% in test [5]. Moreover, the growth is 47% in test [7]; 38.1% in [9]; 33% in test [10]; 8.14% (active) in test [11]; 38.4% in test [12]; 68.7% in test [13]. For the same compound, the growth in test [14] was 48.2%; in test [15], 30.5%; in [16], 46.7%; in [17], 48.4%; in test [18], 56.8%.
With `NC(CC(=O)O)C(=O)OCc1ccccc1` (stereo not drawn), the growth in [1] is 109%; in test [2], 106%; in test [3], 81.1%; in [4], 105%; in test [5] it was 100%; in test [6], 93.3%. Moreover, the growth in [7] is 93.4%; in test [8], 89.2%; in [9] it was 104%; in test [10], 95.1%; in test [11] it was 115%; in [12] it was 65.5%. Moreover, the growth in [13] was 101%; in test [14] it was 103%; in test [15], 97.8%; in test [16], 94.5%; in test [17], 107%; in test [18] it was 99.1%.
As to `O=C(Nc1cccc2c1C(=O)c1cccc(Nc3cccc4c3C(=O)c3cccc(NC(=O)c5ccccc5)c3C4=O)c1C2=O)c1ccccc1`, the growth was 120% in [1]; 116% in [2]; 120% in [3]; 120% in test [19]; 110% in test [5]; 100% in test [6]. Further, the growth is 109% in test [7]; 103% in test [8]; 110% in [10]; 124% in [11]; 92.8% in test [12]; 109% in [20]. Further, the growth in test [14] was 87.2%; in test [15], 112%; in [17] it was 98.1%; in test [18], 118%.
As for `CCCN(CCC)CN(CCC)CCC`, the growth is 106% in [1]; 95.6% in test [2]; 97.6% in [3]; 98.2% in test [19]; 102% in test [5]; 107% in [6]. In addition, the growth was 102% in test [7]; 100% in test [8]; 102% in [9]; 102% in [10]; 96.5% in test [11]; 96% in test [12]. Besides, the growth is 98.1% in test [20]; 97.5% in test [14]; 107% in test [15]; 104% in test [17]; 106% in [18].
For the compound `Cc1cc(Nc2nc(-c3cccnc3)nc3ccccc23)n[nH]1`, the growth is 74.3% in [1]; 48.1% in [2]; 99.1% in test [3]; 95.7% in test [4]; 58.1% in test [5]; 53.3% in test [6]. Also, the growth was 34.7% in test [7]; 59.7% in [8]; 72.5% in [9]; 29.7% in [10]; 23.4% in [11]; -32.9% (active) in test [12]. Further, the growth in test [13] is 77.6%; in test [14] it was 58.7%; in test [15], 73.8%; in test [16], 49.3%; in [17], 20.1%; in [18], 50.5%.
